According to PubChem BioAssay (EPA / NIEHS):
Some compounds were tested as several samples or in several runs, with calls that do not always agree. Activity calls are given as the source filed them. The calls were made as follows: active = hit-call score of the fitted dose curve at least 0.9, where 1 is the maximum; inactive = score below 0.9.

Experiment: BSK_KF3CT_SRB: Viability Assessment in the BioMAP Diversity Plus: KF3CT Assay (AID 2283069);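 also: fitted for both signal gain and loss against DMSO baseline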
Conditions: primary human keratinocytes with fibroblasts
Method: BSK_KF3CT is a cell-based, multiplexed-readout assay that uses keratinocytes and foreskin fibroblasts, a human skin primary cell co-culture, with measurements taken at 24 hours after chemical dosing in a 96-well plate.BSK_KF3CT_SRB is an assay component measured in the BSK_KF3CT assay. It measures 0.1% sulforhodamine related to cell death using Sulforhodamine staining technology.Data from the assay component BSK_KF3CT_SRB was analyzed into 1 assay endpoint. This assay endpoint, BSK_KF3CT_SRB, was analyzed with bidirectional fitting relative to DMSO as the negative control and baseline of activity. Using a type of viability reporter, gain or loss-of-signal activity can be used to understand changes in the signaling. Furthermore, this assay endpoint can be referred to as a primary readout, because this assay has produced multiple assay endpoints where this one serves a signaling function. To generalize the intended target to other relatable targets, this assay endpoint is annotated to the cell morphology intended target family, where the subfamily is cell conformation.
The levels of cell surface (or secreted, indicated by the prefix "s") biomarker endpoints were measured by ELISA. Overt cytotoxicity to cells in confluent adherent cultures (all systems other than the BT system) was assessed by measuring total protein levels using sulforhodamine B (SRB) staining in parallel cultures at the time of biomarker measurements, indicated as SRB endpoints. For proliferation assays for adherent cell types, individual cell types are cultured at sub-confluence and relative cell numbers quantified by SRB staining at time points optimized for each system (48 h: 3C and CASM3C systems; 72 h: BT and HDF3CGF systems; 96 h: SAg system). SRB was performed by staining cells with 0.1% SRB after fixation with 10% TCA and reading wells at 560 nm.Viability and proliferation of PBMC (T cells) was quantified by Alamar Blue reduction for the SAg and BT systems. For PBMC viability (referred to as PBMC Cytotoxicity within the assay endpoint names), cells were plated (75,000/well in a 96-well plate) and then chemical samples added for 1 h before addition of activators, SEB and TSST-1 (20 ng/mL final concentration each). Cells were incubated for 90 h. Then, Alamar Blue (20 uL/well) (Invitrogen, Cat DAL1100) was added for 6 h, and the plates were read with a fluorescence microplate reader at 546/580 nm (excitation/emission). For PBMC proliferation, cells were plated and activated as above but incubated for only 16 h prior to addition of Alamar Blue. Plates were read after 6 h.

| Structure (SMILES) | outcome | AC50 |
| --- | --- | --- |
| OCC(CO)(CBr)CBr | inactive |  |
| CCC(C)c1ccccc1O (stereo not given) | inactive |  |
| O=C1OC2(c3ccccc31)c1cc(I)c(O)c(I)c1Oc1c2cc(I)c(O)c1I | inactive |  |
| CCCCCc1ccc(O)cc1 |  | 12.4 µM (active) |
| C=CC(=C)CC/C=C(\C)CCC=C(C)C | inactive |  |
| C=CC(C)(CCC=C(C)C)OC(C)=O (stereo not given) | inactive |  |
| NC(=NCCCCCCN=C(N)/N=C(\N)Nc1ccc(Cl)cc1)/N=C(\N)Nc1ccc(Cl)cc1 |  | 4.79 µM (active) |
| CCCCC=O | inactive |  |
| O=C(O)C(F)(F)OC(F)(F)C(F)(F)OC(F)(F)C(F)(F)OC(F)(F)C(F)(F)C(F)(F)C(F)(F)F | inactive | 8.04 µM (active) |
| CC(C)(C)c1ccc(O)c(O)c1 | inactive |  |
| O=C(c1ccccc1)c1ccccc1 | inactive |  |
| Cc1[nH]nc2c1N=C(c1ccccc1Cl)c1cc([N+](=O)[O-])ccc1N2 | inactive |  |
| OCC(F)(F)C(F)(F)C(F)(F)C(F)(F)C(F)(F)C(F)(F)C(F)(F)C(F)(F)C(F)(F)C(F)(F)C(F)(F)F | inactive |  |
| Cc1cccc2c1ccc1ccccc12 | inactive |  |
| CS(=O)(=O)c1ccc([C@@H](CC2CCCC2)C(=O)Nc2cnccn2)cc1Cl | inactive |  |
| O=C(CCCN1CCC(O)(c2ccc(Cl)cc2)CC1)c1ccc(F)cc1 | inactive |  |
| C=COC(=O)C(C)(C)CCCCCC |  | 34.4 µM (active) |
| O=C(NCc1ncc(C(F)(F)F)cc1Cl)c1c(Cl)cccc1Cl | inactive |  |
| Clc1ccc(Nc2nnc(Cc3ccncc3)c3ccccc23)cc1 | inactive |  |
| O=C1c2ccc(O)c(O)c2C(=O)c2c(O)ccc(O)c21 | inactive |  |

| Structure (SMILES) | outcome | AC50 |
| --- | --- | --- |
| COc1cc(OC)nc(NC(=O)NS(=O)(=O)Nc2ccccc2C(=O)N(C)C)n1 | inactive |  |
| CN(C)CCOC(c1ccccc1)c1ccccc1 | inactive |  |
| CC(=O)Nc1ccc(O)cc1 | inactive |  |
| CCCCC(CC)C(=O)O (stereo not given) | inactive |  |
| Oc1c(Cl)cc(Cl)cc1Sc1cc(Cl)cc(Cl)c1O | inactive |  |
| Cc1ccc(C(=O)c2ccccc2)cc1 | inactive |  |
| CCCCCCCCCCCCCCC | inactive |  |
| N=C(N)c1ccc(OCCCCCOc2ccc(C(=N)N)cc2)cc1 | inactive |  |
| O=C(NO)c1ccccc1 | inactive |  |
| C[C@]12CC[C@@H]3c4ccc(O)cc4CC[C@H]3[C@@H]1C[C@@H](O)[C@@H]2O | inactive |  |
| CC[N+](CC)(CC)Cc1ccccc1 | inactive |  |
| O=C(O)CCC(F)(F)C(F)(F)C(F)(F)C(F)(F)C(F)(F)F | inactive |  |
| C=CC(=O)OCCC(F)(F)C(F)(F)C(F)(F)C(F)(F)C(F)(F)C(F)(F)C(F)(F)C(F)(F)F | inactive |  |
| CCCCc1oc2ccccc2c1C(=O)c1cc(I)c(OCCN(CC)CC)c(I)c1 |  | 9.02 µM (active) |
| OCCN1CN(CCO)CN(CCO)C1 | inactive |  |
| COC1=CC(=O)C[C@@H](C)[C@]12Oc1c(Cl)c(OC)cc(OC)c1C2=O | inactive |  |
| CN(C)c1ccc(C(=C2C=CC(=[N+](C)C)C=C2)c2ccccc2)cc1 |  | 0.318 µM (active) |
| COCN(COC)c1nc(N(COC)COC)nc(N(COC)COC)n1 | inactive |  |
| Oc1cc2ccccc2cc1O | inactive |  |
